# Data: PubChem BioAssay AID652016 (National Center for Advancing Translational Sciences (NCATS), 2013)
# Inconclusive results are not listed. Unmarked numbers belong to inactive results. Active and inactive are the calls of the source. Calls come from the whole dose curve; as a rule, active = well fitted inhibition curve with a large enough effect; inconclusive = small, poorly fitted or top-dose-only effect; inactive = flat fitted curve, though single readings scatter.
# Molecular target: Luciferin 4-monooxygenase (Photinus pyralis) (UniProt P08659)
# Sequence (P08659 whole entry, looked up): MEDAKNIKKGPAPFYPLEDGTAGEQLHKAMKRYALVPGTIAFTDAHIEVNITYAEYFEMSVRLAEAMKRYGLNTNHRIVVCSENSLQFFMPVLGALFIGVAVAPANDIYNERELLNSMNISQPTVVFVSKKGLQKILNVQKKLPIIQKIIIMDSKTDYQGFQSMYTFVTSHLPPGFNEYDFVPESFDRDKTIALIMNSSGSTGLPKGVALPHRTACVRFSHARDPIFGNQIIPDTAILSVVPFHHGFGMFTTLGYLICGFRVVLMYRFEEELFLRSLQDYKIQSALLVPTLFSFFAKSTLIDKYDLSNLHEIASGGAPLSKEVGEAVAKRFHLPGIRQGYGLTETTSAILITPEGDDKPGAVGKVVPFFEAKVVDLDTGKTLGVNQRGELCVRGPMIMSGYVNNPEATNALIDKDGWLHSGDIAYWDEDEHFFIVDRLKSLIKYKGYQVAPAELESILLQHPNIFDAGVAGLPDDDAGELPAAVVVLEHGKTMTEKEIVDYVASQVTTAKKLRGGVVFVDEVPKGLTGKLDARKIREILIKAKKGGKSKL
# Test: qHTS Assay for Inhibitors of Firefly Luciferase from the GSK Published Protein Kinase Inhibitor Set
# Conditions: purified firefly luciferase, luminescence inhibition; series mostly up to 57.5 µM; activity change, negative = inhibition: at the top concentration
# In short: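 Purified P. pyralis luciferase, 10nM, with 10uM D-luciferin and 10uM ATP in 50mM Tris acetate pH 7.5, 10mM Mg acetate, 0.01% Tween-20, 0.05% BSA. Titration ~60uM to 300pM; luminescence read after about 5 min.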
# % is set by controls: 0 for no effect and ±100 for the full control effect; potency is the fitted concentration of half-maximal effect.
Compound,"activity change, negative = inhibition [%]",Potency
O=C(O)c1ccc(Oc2nccc(-c3c(-c4ccc(F)cc4)ncn3C3CCNCC3)n2)cc1,12.2,–
CCn1c(-c2nonc2N)nc2cnc(Oc3cccc(NC(=O)c4ccc(N(C)C)cc4)c3)cc21,–,1.03 µM (active)
NC(=O)c1cc(-c2ccc(F)cc2)cc(-c2ccncc2)c1N,0.778,–
Cc1nnc(-c2cccc(-c3ccc(C(=O)NCC4CC4)cc3)c2)o1,-8,–
NS(=O)(=O)c1ccc(N=Cc2c(O)[nH]c3ccc4ncsc4c23)cc1,–,inactive
c1ccc(Cc2nc3ccc(Nc4ncnc5ccccc45)cc3[nH]2)cc1,–,16.3 µM (active)
CCOc1ccc2c(-c3ccnc(Nc4cccc(C(F)(F)F)c4)n3)cnn2n1,11.5,–
N#Cc1cccc(Nc2nccc(-c3cnn4ncccc34)n2)c1,6.81,–
Fc1ccc(Nc2nccc(-c3c(-c4ccc(C(F)(F)F)cc4)nn4ncccc34)n2)cc1F,-1.73,–
CN1CCC(n2cnc(-c3ccc(F)cc3)c2-c2ccnc(Nc3ccccc3)n2)CC1,3.59,–
CCn1c(-c2nonc2N)nc2cncc(C(=O)NCCNC)c21,9.59,–
CN1CCC(C(=O)Nc2n[nH]c3nc(-c4ccc(O)cc4)c(Br)cc23)CC1,–,inactive
Clc1ccc(CNc2nccc(-c3cnn4ncccc34)n2)cc1,2.79,–
O=C(OC1CNC(C#Cc2cc3ncnc(Nc4ccc5c(ccn5Cc5cc(F)ccc5F)c4)c3s2)C1)N1CCOCC1 (stereo not drawn),-6.86,–
Cc1cccc(-c2[nH]ncc2-c2ccc3ncccc3n2)n1,13.3,–
CCS(=O)(=O)c1ccc(OC)c(Nc2ncc(-c3cccc(F)c3)o2)c1,7.1,–
N#Cc1cccc(Nc2ncc(-c3ccccc3)o2)c1,–,1.03 µM (active)

Compound,"activity change, negative = inhibition [%]",Potency
CS(=O)(=O)c1ccc(Oc2nccc(-c3c(-c4ccc(F)cc4)ncn3C3CCNCC3)n2)cc1,7.12,–
CN(C)CCOc1ccc(-c2cc(-c3ccc4c(c3)CCC4=NO)c(-c3ccncc3)o2)cc1,-6.34,–
CCCN1CCCC(c2ccc(Nc3nc(Nc4cc(F)ccc4C(N)=O)c4cc[nH]c4n3)c(OC)c2)C1 (stereo not drawn),27.6,–
COc1cc(Nc2nccc(-c3cnn4ncccc34)n2)cc(OC)c1,-15.6,–
NS(=O)(=O)c1ccc(-c2cc3ccncc3cc2OCc2ccccc2)cc1,2.83,–
COc1cc(N2CCN(C(C)C)CC2)ccc1Nc1nc(Nc2cccc3ncccc23)c2cc[nH]c2n1,39.4,–
COc1cccc(-n2nc(C)c3c(NN=C(C)c4ccncc4)ncnc32)c1,-0.792,–
Nc1nc(-c2ccccn2)c(-c2ccc3ncccc3n2)s1,–,32.6 µM (active)
CC(=O)Nc1cccc(C#Cc2cncnc2Nc2ccc(OCc3cccc(F)c3)c(Cl)c2)n1,-10.5,–
O=S(=O)(CCOCc1ccc(-c2ccc3ncnc(Nc4ccc(OCc5cccc(F)c5)c(Cl)c4)c3c2)o1)c1ccccc1,6.47,–
COc1ccc(-c2nn3ncccc3c2-c2ccnc(Nc3ccc(Cl)c(C(F)(F)F)c3)n2)cc1,9.12,–
ON=C1CCc2cc(-c3nc(C4CCNCC4)[nH]c3-c3ccncc3)ccc21,-26,–
Clc1ccc(-c2nn3ncccc3c2-c2ccnc(Nc3ccccc3)n2)cc1,8.58,–
COc1cc2ncnc(Nc3ccc(C)c(O)c3)c2cc1OC,1.88,–
COc1cccc(-c2c[nH]c3c(NN=Cc4ccncc4)ncnc23)c1,–,5.8 µM (active)
Cn1cc(C=C2C(=O)Nc3cccnc32)c2ccccc21,–,14.6 µM (active)
